Sampled rows, rich in hits. Any-hit rate of the full collection: about 2.4%.
Cruzain noTriton: cruzain (T. cruzi) inhibition without detergent; P25779; purified cruzain, Z-FR-AMC fluorescence, no detergent; Potency, µM, hits mostly inhibitors; actives 2.3% (n = 200,000); further: nearly all actives have a fitted effect of over 40% in size
Target sequence (P25779 123-467 limits assumed): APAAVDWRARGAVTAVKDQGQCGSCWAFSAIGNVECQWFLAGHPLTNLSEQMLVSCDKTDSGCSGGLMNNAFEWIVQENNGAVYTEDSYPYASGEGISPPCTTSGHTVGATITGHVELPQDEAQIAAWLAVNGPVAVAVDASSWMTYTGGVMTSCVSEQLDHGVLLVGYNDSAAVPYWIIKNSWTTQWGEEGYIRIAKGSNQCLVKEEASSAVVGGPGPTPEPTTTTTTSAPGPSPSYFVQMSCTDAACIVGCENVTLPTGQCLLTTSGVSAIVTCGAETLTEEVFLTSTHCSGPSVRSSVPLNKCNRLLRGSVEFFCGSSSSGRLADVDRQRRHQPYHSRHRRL
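Detergent-free condition (0.00005% Triton X-100) in acetate buffer pH 5.5 with DTT. 1.5 nM enzyme and compound were pre-mixed 15 min, then 2 uM Z-FR-AMC substrate added; reaction progress from fluorescence change between first and third reads (60 s).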
Cruzain Triton: blocks cruzain activity in presence of Triton detergent | P25779 | purified cruzain, Z-FR-AMC fluorescence, 0.01% Triton | Potency, µM, hits mostly inhibitors | actives 0.43% (n = 200,000) | AID 1478; further: nearly all actives have a fitted effect of over 40% in size
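Steps: dispense cruzain (1.5 nM final) in acetate buffer pH 5.5 with DTT and 0.01% Triton X-100; pin-transfer compounds; incubate 15 min RT; add Z-FR-AMC (2 uM final); read fluorescence every 30 s, using the 60 s intensity change.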
Hits are given with their value; n = inactive; u = inconclusive; ! = not active in a repeat. The call rests on the fitted dose curve; in most records, active means well fitted curve in the direction sought with a large enough effect; inconclusive means small, poorly fitted or top-dose-only effect, or another doubt; inactive means no such curve, though single readings can be large; an effect the other way counts as inactive or inconclusive.

SMILES	Cruzain noTriton	Cruzain Triton
O=C(COc1cccc2ccccc12)Nc1nc2ccccc2[nH]1	25µM	n
O=C(Nc1nc(-c2ccco2)c(-c2ccco2)s1)C1CCC1	n	n
CCOC(=O)c1ccccc1NC(=O)c1cc(S(=O)(=O)N2CCOCC2)ccc1F	u	n
CSCC[C@H](NC(=O)c1cc([N+](=O)[O-])ccc1Cl)c1nc2ccccc2[nH]1	n	22.4µM
CCOC(=O)c1ccccc1NC(=O)C(=O)Nc1ccc2nc3n(c(=O)c2c1)CCCCC3	n	n
Cc1ccc(Cn2c(CN3CCC(C(=O)NCC(C)c4ccccc4)CC3)cc3ccccc32)cc1 (configuration not stated)	n	n
CCOC(=O)C1=C(c2ccccc2)N=c2s/c(=C\c3ccco3)c(=O)n2C1c1cccs1 (configuration not stated)	u	n
COC(=O)c1c(NC(=O)CN(c2ccccc2)S(C)(=O)=O)sc2c1CCCC2	u	n
Cc1cccc(CN2C(=O)c3ccccc3Sc3ccc(C(=O)NC4CCCCC4)cc32)c1	12.6µM	n
Cc1c(CNC2CCCCC2)c(C(=O)O)c(C)n1Cc1ccc(F)cc1	n	n
Cc1ccc(C)c(CSc2nnc3[nH]c(=O)cc(C)n23)c1	n	n
c1ncc(-c2ccoc2)c(NC2CC2)n1	n	n
Cc1ccc(N=C2C(=S)N(c3ccc(C)cc3)C(=N)N2/N=C/c2ccc(Cl)cc2)cc1	3.2µM	n
CCn1c(=N)c(C(=O)OC)cc2c(=O)n3ccccc3nc21	n	0.2µM
CCOC(=O)c1c(-c2cccc([N+](=O)[O-])c2)csc1NC(=O)CCCOc1ccccc1	32µM	n
Cc1ccc(C)c(NC(=O)c2nc(S(C)(=O)=O)ncc2N(Cc2ccc(C(C)(C)C)cc2)Cc2ccco2)c1	7.9µM	n
Cc1cc(C)nc(Nc2ccc(N3CCOCC3)cc2)n1	u	n
CCOc1ccccc1NC(=O)CCc1nc(-c2cccc(C)c2)no1	n	n
COc1cc2c(cc1NC(=O)COC(=O)[C@@H](NS(=O)(=O)c1ccccc1)C(C)C)oc1ccccc12	u	n
Cc1ccc(OCC(=O)Nc2ccccc2C(=O)OCc2cc(=O)n3nc(C4CC4)sc3n2)cc1	n	n
CCOC(=O)CSCC(=O)N1N=C(c2cccs2)CC1c1ccc(F)cc1 (configuration not stated)	n	n
Cc1cc(O)ccc1Nc1nc(-c2sc(N)nc2C)cs1	u	n
Cc1ccc2nc(CSc3nnc(NC(=O)COc4ccccc4)s3)cc(=O)n2c1	n	n
COC(=O)CSc1nnc([C@H](CC(C)C)NC(=O)OC(C)(C)C)o1	n	u
Oc1ccc2ccccc2c1/C=N/Nc1nnc(-c2ncc[nH]2)c2ccccc12	25µM	n
SMILES	Cruzain noTriton	Cruzain Triton
COc1ccc(CNC(=O)c2cccs2)cc1	n	n
CCCn1c(SC(C(=O)Nc2cccc(OC)c2)c2ccccc2)nc2ccccc2c1=O (configuration not stated)	10µM	n
O=C(NC(=S)Nc1nc(-c2ccc(Br)cc2)cs1)c1cccnc1	4µM	n
O=C(Nc1ccc(OC(F)(F)F)cc1)C(Cc1ccccc1)NS(=O)(=O)c1cccc2nsnc12 (configuration not stated)	n	n
CCOC(=O)c1c(NC(=S)Nc2ccc(C)cc2)sc2c1CCC2	u	n
CC(=O)c1cccc(NC(=O)c2nc(-c3ccccc3)n(-c3ccccc3C)n2)c1	7.9µM	n
CC(C)(C)CC(C)(C)NC(=S)Nc1ccc(S(=O)(=O)N2CCOCC2)cc1	u	n
Cc1ccc(CN(Cc2ccco2)C(=O)COc2cc(C)c(Cl)c(C)c2)cc1	n	n
Cc1cccc(OCCN2CSC(=S)N(C)C2)c1	n	n
COc1ccc(-c2oc3ncn4nc(COc5ccccc5)nc4c3c2-c2ccc(OC)cc2)cc1	3.98µM	n
Cc1cc(C)cc(NC(=O)C2CC(=O)N(c3ccccc3)C2)c1 (configuration not stated)	n	n
COc1ccc(N=c2oc3cc(O)ccc3cc2C(=O)NCC2CCCO2)cc1 (configuration not stated)	n	n
CCc1ccc(NCc2cc3cc4c(cc3n(CC(=O)Nc3ccc(F)cc3)c2=O)OCCO4)cc1	20µM	n
O=c1oc2c(CN3CCOCC3)c(O)c(Cl)cc2c2c1CCCC2	u	28µM
O=C(Nc1ccc(F)cc1F)c1ccc(COc2c(F)c(F)cc(F)c2F)o1	n	n
COc1ccc(OCC(=O)Nc2nc3ccccc3[nH]2)cc1	n	n
COc1ccc(C2=C(CN(C)C)C(c3ccccc3)c3ccccc3O2)cc1 (configuration not stated)	n	n
CCN(C(=O)Cn1c(=O)oc2cc(S(=O)(=O)N3CCCCC3)ccc21)c1ccccc1	n	n
O=C(CNC(=O)/C(=C/c1ccccc1)NC(=O)c1ccc(Br)cc1)OCc1ccccc1	n	u
Cc1cc(C(=O)OCC(=O)Nc2ccc(F)cc2[N+](=O)[O-])c2ccccc2n1	20µM	n
O=C(O[C@@H]1Cc2c(O)cc(O)cc2OC1c1ccc(O)c(O)c1)c1cc(O)c(O)c(O)c1 (some centres not stated)	n	n
COc1ccc(-c2c[n+]3c4n2CCCCC4=C(c2ccc(Br)cc2)C3)cc1	10µM	n
CCOC(=O)c1ccccc1NC(=O)N1CCCn2nc(C)cc21	n	n
Cc1ccc(C(=O)c2sc(Nc3ccccc3)c(S(=O)(=O)c3ccccc3)c2N)c(C)c1	7.94µM	n
CN(C)c1ccc(C(=C2C=CC(=[N+](C)C)C=C2)c2ccc(N(C)C)cc2)cc1	20µM!	n
SMILES	Cruzain noTriton	Cruzain Triton
Cc1ccc(-c2[nH]nc3c2C(c2ccccc2OC(=O)N2CCOCC2)C(C#N)=C(N)O3)cc1 (configuration not stated)	25µM	n
CCOC(=O)c1c(C)[nH]c(C=O)c1Cc1cccc(Cl)c1	n	n
Cc1ccc(CNC(=O)CCNS(=O)(=O)c2ccc3c(c2)CCCC(=O)N3)cc1	n	n
CCN(c1ccccc1)S(=O)(=O)c1ccc(Cl)c(NC(=O)COC(=O)c2ccc(Cl)c(N)c2)c1	25.1µM	n
Cc1ccccc1OCCSc1nnc(-c2ccc([N+](=O)[O-])cc2)o1	n	n
O=C(Oc1ccc2c(c1)O/C(=C\c1ccncc1)C2=O)c1ccccc1	n	n
O=[N+]([O-])c1ccc(Cl)c(/C=N/N2CCN(Cc3ccc(Cl)cc3)CC2)c1	n	n
NCCC[C@@H](CC(=O)N[C@@H]1CCNC[C@H]1C(=O)N[C@H](CC(=O)N[C@@H](CCC(=O)O)CC(=O)O)Cc1c[nH]c2ccccc12)NC(=O)C[C@H](CO)NC(=O)[C@@H]1CNCC[C@H]1N	n	n
Oc1nc(Nc2cccc(Cl)c2)sc1/C=C1\C=Nc2ccccc21	u	n
O=c1cc(-c2ccc(F)cc2)nc(SCc2nc(-c3cccc(C(F)(F)F)c3)no2)[nH]1	n	n
COc1cc2c(cc1NC(=O)CSc1nccn1C)oc1ccccc12	n	n
CCc1nnc(NC(=O)c2ccc(-c3ccc(Cl)cc3)o2)s1	15.8µM	n
COc1ccc(Nc2c(-c3ccco3)nc3cccc(C)n23)cc1	n	n
CCc1ccc(NC(=O)[C@H](Cc2ccccc2)N2Cc3ccccc3C2=O)cc1	n	n
Oc1ccc(Nc2nc(NCC3CCCO3)c3ccccc3n2)cc1 (configuration not stated)	n	n
O=C(Nc1nc(-c2ccccc2)cs1)c1cccnc1	n	n
Nc1nc(-c2cccc([N+](=O)[O-])c2)cc(-c2cc(-c3cccc([N+](=O)[O-])c3)nc(N)n2)n1	n	n

Screens: PubChem, National Center for Advancing Translational Sciences (NCATS)
